Bioassay records: PubChem, several laboratories
TPT1 inhibitor – C. albicans TPT1 enzyme inhibition. AID 1962. inhibition, % at 5 µM. recombinant caTPT1, FP RNA substrate dephosphorylation. hit rate 0.81% among 300,000;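 active = inhibition above the mean of all tested compounds plus 3 SD, set per screening campaign, cut at about 24% in these data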
CRFR2-BP antag – blocks CRF-induced signaling of the CRF-BP/CRF-R2 complex; HEK293 CRF-R2/CRF-BP, CRF-induced calcium fluorescence; inhibition, % at 11.8 µM; hit rate 0.59% among 350,000; AID 588475;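 active = inhibition of the ligand-induced calcium signal above about 50% at the single tested concentration, limit read from the data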
CRFBP-R2 agonist – CRF-BP/CRF-R2 complex agonism | hit rate 0.46% among 350,000 | AID 588473 | HEK293 CRF-R2/CRF-BP, calcium dye fluorescence (FLIPR); percent of saturating CRF peptide response | activation, % at 13.2 µM;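 active = activation of at least 50%, plus an integration ratio under a set limit after plate pattern correction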
IDE act – activators of human insulin-degrading enzyme in cells. activation, % at 5.96 µM. hit rate 0.073% among 340,000. HEK cells, FAbeta-B cleavage, fluorescence polarization; 0% vehicle, 100% cell-free pure enzyme wells. P14735. AID 493087;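 active = activation above the mean of all tested compounds plus 3 SD, set per screening campaign, cut at about 17% in these data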
Myeloid diff MLP – promotes myeloid progenitor differentiation; AID 624256; hit rate 1% among 360,000; ER-HoxA9 myeloid progenitors, lysozyme-GFP differentiation, flow cytometry; calls only at 10 µM;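 active = normalized GFP-positive differentiation at or above the plate's own cutoff, the solvent-only control mean plus 3 SD; inconclusive = no clear call, values can overlap the other calls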;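 note: cells exposed to compound for four days before flow analysis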
IDE inh – cellular human IDE inhibition; P14735; HEK cells, FAbetaB cleavage, fluorescence polarization; inhibition, % at 5.59 µM; hit rate 0.41% among 320,000; AID 434962;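 active = percent inhibition above the average of all tested compounds plus 3 SD, set per screening campaign, cut at about 16% in these data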;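 note: IDE supplied by intact live HEK cells; FP after avidin binding of uncleaved biotin substrate so inhibition keeps polarization high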
TPT1 inh confirm – confirmation of Candida albicans TPT1 inhibitors | inhibition, % at 5 µM | shares compounds with TPT1 inhibitor | hit rate 74% among 2,400 | recombinant caTPT1, fluorescence polarization, RNase T1 coupled;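 active = inhibition above the primary screen limit, the mean inhibition of all tested compounds plus 3 SD, cut at about 25% in these data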
RNase T1 inh – RNase T1 inhibition in TPT1 counter-screen | shares compounds with TPT1 inhibitor | RNase T1 cleavage, fluorescence polarization, 1536-well | inhibition, % at 5 µM | hit rate 83% among 2,400 | AID 2153;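 active = inhibition above the solvent-only control well mean plus 3 SD, limit set per screening run, cut at about 23% in these data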;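 note: inhibitors block cleavage so intact labeled substrate keeps polarization high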
Target sequence (P00651 whole entry, looked up): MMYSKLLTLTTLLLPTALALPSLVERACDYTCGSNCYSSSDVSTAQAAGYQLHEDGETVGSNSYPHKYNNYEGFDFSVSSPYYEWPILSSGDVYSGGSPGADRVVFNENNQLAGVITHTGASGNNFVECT
A number is an active result. Compounds with a hit are over-represented: about 2.6% of the library has one in this group of screens.

COc1ccc(/C=C2/N=C3CCCCCN3C2=O)cc1 was read as TPT1 inhibitor inactive, CRFR2-BP antag inactive, CRFBP-R2 agonist inactive, IDE act inactive, Myeloid diff MLP inactive and IDE inh inactive.
For Cc1ccc(CNC(=O)CCSCc2ccccc2F)cc1 the results were TPT1 inhibitor inactive, CRFR2-BP antag inactive, CRFBP-R2 agonist inactive, IDE act inactive, Myeloid diff MLP inactive and IDE inh inactive.
`CCCOc1ccc(/C=C/C(=O)NCc2ccccc2)cc1` gave TPT1 inhibitor inactive, CRFR2-BP antag inactive, CRFBP-R2 agonist inactive, IDE act inactive, Myeloid diff MLP inactive and IDE inh inactive.
For CN(C)c1ccc(C=Cc2cnccn2)cc1 the results were CRFR2-BP antag inactive, CRFBP-R2 agonist inactive, IDE act inactive and Myeloid diff MLP inactive.
Screening CN(CC(=O)Nc1cccc(S(=O)(=O)N(C)c2ccccc2)c1)Cc1cccs1 returned CRFR2-BP antag inactive, CRFBP-R2 agonist inactive and Myeloid diff MLP inactive.
COc1ccc(CNc2nc3nc4c(c(=O)n3[nH]2)CCC4)cc1 was read as TPT1 inhibitor inactive, CRFR2-BP antag inactive, CRFBP-R2 agonist inactive, IDE act inactive, Myeloid diff MLP inactive and IDE inh inactive.
Screening CN1CCN(c2ccc(NC(=O)c3ccc(C(F)(F)F)cc3)cn2)CC1 returned TPT1 inhibitor inactive, CRFR2-BP antag inactive, CRFBP-R2 agonist inactive, IDE act inactive, Myeloid diff MLP inactive and IDE inh inactive.
CC1=Nc2ccccc2/C1=C\c1nc(-c2ccc(C(F)(F)F)cc2)oc1O was read as TPT1 inhibitor 156, CRFR2-BP antag inactive, CRFBP-R2 agonist 121, IDE act inactive, Myeloid diff MLP active, IDE inh inactive, TPT1 inh confirm 152 and RNase T1 inh 142.
CCCCCCN1C[C@H](O)[C@@H](n2cc(C3CC3)nn2)C[C@@H]1c1ccc(C)cc1 was read as CRFR2-BP antag inactive, CRFBP-R2 agonist inactive and Myeloid diff MLP inactive.
`O=C(NCCN1CCC(n2c(=O)[nH]c3ccccc32)CC1)c1ccc(F)cc1Cl` gave Myeloid diff MLP inactive.
For CC(C)C(=O)NC(=S)/C=C1/N(C)c2ccccc2C1(C)C the results were TPT1 inhibitor 28.0, CRFR2-BP antag inactive, CRFBP-R2 agonist inactive, IDE act inactive, Myeloid diff MLP active, IDE inh inactive, TPT1 inh confirm inactive and RNase T1 inh 23.9.
Screening Cc1cc(CNC[C@H]2O[C@@H](n3cnc4c(N)ncnc43)[C@H](O)[C@@H]2O)no1 returned CRFR2-BP antag inactive, CRFBP-R2 agonist inactive and Myeloid diff MLP inactive.
COc1ccc(/C=N/N2C(=O)CSC2=S)cc1Br was read as TPT1 inhibitor 38, CRFR2-BP antag inactive, CRFBP-R2 agonist inactive, IDE act inactive, Myeloid diff MLP inactive, IDE inh inactive, TPT1 inh confirm 62 and RNase T1 inh 70.
Screening CN(C)c1ccc(/C=C(/NC(=O)c2ccccc2)C(=O)N2CCCC2)cc1 returned TPT1 inhibitor 60, CRFR2-BP antag inactive, CRFBP-R2 agonist inactive, IDE act inactive, Myeloid diff MLP inactive, IDE inh inactive, TPT1 inh confirm 35 and RNase T1 inh 44.
`CCN1CCN(c2c(/C=C3\SC(=S)N(Cc4ccco4)C3=O)c(C)c(C#N)c(=O)n2C)CC1` gave TPT1 inhibitor 161, CRFR2-BP antag inactive, CRFBP-R2 agonist 90, IDE act inactive, Myeloid diff MLP inactive, IDE inh 66, TPT1 inh confirm 181 and RNase T1 inh 172.
Screening O=C(CSc1nnc(-c2ccccc2Cl)o1)N1CCOCC1 returned TPT1 inhibitor inactive, CRFR2-BP antag inactive, CRFBP-R2 agonist inactive, IDE act inactive, Myeloid diff MLP inactive and IDE inh inactive.
For CCOc1ccccc1C(=O)NCC(=O)NNC(=O)c1csc(N2CCOCC2)n1 the results were CRFR2-BP antag inactive, CRFBP-R2 agonist inactive and Myeloid diff MLP inactive.
CCN(CC)c1cccc(OCC(=O)N(C)CCC#N)c1 was read as TPT1 inhibitor 43, CRFR2-BP antag inactive, CRFBP-R2 agonist inactive, IDE act inactive, Myeloid diff MLP inactive, IDE inh inactive, TPT1 inh confirm 41 and RNase T1 inh 51.
Screening COC(=O)[C@H](Cc1ccccc1)NC(=O)Cn1cnc2c(NCc3ccccc3)ncnc21 returned CRFR2-BP antag inactive, CRFBP-R2 agonist inactive, IDE act inactive and Myeloid diff MLP inactive.
`C/C(=N\Nc1ccc([N+](=O)[O-])cc1)c1ccco1` gave TPT1 inhibitor 48, CRFR2-BP antag inactive, CRFBP-R2 agonist inactive, IDE act inactive, Myeloid diff MLP inactive, IDE inh inactive, TPT1 inh confirm 56 and RNase T1 inh 69.
For Cc1ccc(/C=C2\Sc3ccccc3C2=O)s1 the results were TPT1 inhibitor 44, CRFR2-BP antag inactive, CRFBP-R2 agonist inactive, IDE act inactive, Myeloid diff MLP inactive, IDE inh inactive, TPT1 inh confirm 58 and RNase T1 inh 70.
Screening Cc1ccccc1-n1c(SCC(=O)NC(N)=O)nc2sc(-c3ccccc3)cc2c1=O returned TPT1 inhibitor 31, CRFR2-BP antag inactive, CRFBP-R2 agonist inactive, IDE act inactive, Myeloid diff MLP inactive, IDE inh inactive, TPT1 inh confirm inactive and RNase T1 inh inactive.
CCc1cc2c(=O)[nH]c(-c3ccncc3)nc2s1 was read as TPT1 inhibitor 29, CRFR2-BP antag inactive, CRFBP-R2 agonist inactive, IDE act inactive, Myeloid diff MLP inactive, IDE inh inactive, TPT1 inh confirm inactive and RNase T1 inh inactive.
`O=C(N/N=C/c1c(O)n(Cc2ccccc2)c(=O)c2ccccc12)c1cccnc1` gave TPT1 inhibitor 106, CRFR2-BP antag inactive, CRFBP-R2 agonist 64, IDE act inactive, Myeloid diff MLP inactive, IDE inh inactive, TPT1 inh confirm 117 and RNase T1 inh 120.
O=C(/C=C/c1ccccc1Cl)Nc1cccnc1 was read as TPT1 inhibitor inactive, CRFR2-BP antag inactive, CRFBP-R2 agonist inactive, IDE act inactive, Myeloid diff MLP inactive and IDE inh inactive.
CC(C)CNC(=O)C(=O)NNC(=O)C1CCCCC1 was read as TPT1 inhibitor inactive, CRFR2-BP antag inactive, CRFBP-R2 agonist inactive, IDE act inactive, Myeloid diff MLP inactive and IDE inh inactive.
